TDP1 cell CPT: qHTS for Inhibitors of human tyrosyl-DNA phosphodiesterase 1 (TDP1): qHTS in cells in presence of CPT; 420,000 compounds, 12% hits; Potency, µM (doses to about 46.2 µM), hits mostly inhibitors; AID 686979, 2013; chicken DT40 Tdp1-/-;hTDP1 cells + 20 nM CPT, ATP luminescence, 48 h; also: nearly all actives have a fitted effect of over 55% in size
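Chicken DT40 Tdp1-/- cells complemented with human TDP1, 400 cells/well, exposed to compounds plus 20 nM camptothecin for at least 48 h at 37 C; viability read as ATP content by CellTiter-Glo luminescence.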
KB-3-1 cytotox: qHTS assay for MDR1-selective chemotherapeutics: Primary screen using the parental adenocarcinoma cell KB-3-1; Potency, µM (series often up to 46.1 µM), actives largely listed as cytotoxic; 400,000 compounds, 1.4% hits; AID 1347075, 2019; KB-3-1 viability, CellTiter-Glo ATP luminescence, 72 h; also: nearly all actives have a fitted effect of over 60% in size
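Cytotoxicity in the drug-sensitive parental line KB-3-1 was scored as loss of CellTiter-Glo luminescence following 72 h incubation with compound. Values come from curve fitting of normalized concentration-response data.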
HT1080 IDH1KD tx: qHTS for induction of synthetic lethality in tumor cells producing 2HG: qHTS for the HT-1080-IDH1KD cell line; 360,000 compounds, 2% hits; Potency, µM (top dose mostly 46.1 µM), actives largely listed as cytotoxic; HT-1080 IDH1 knockdown viability, ATP luminescence, 48 h
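IDH1KD HT-1080 cells, 750/well, RPMI + 5% FBS; compound pinned after 2 h settling; 48 h, 37 °C; CellTiter-Glo luminescence; % activity normalised to DMSO and no-cell wells; curves fitted, classed by r2 and efficacy.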
KB-V1 cytotox: qHTS assay for MDR1-selective chemotherapeutics: Primary screen using the drug-selected MDR subline cells KB-V1. KB-V1 MDR cells viability, CellTiter-Glo, 72 h. Potency, µM (top dose mostly 46.1 µM), usual class: cytotoxic. 400,000 compounds, 3.4% hits. AID 1347076, 2019; also: nearly all actives have a fitted effect of over 60% in size
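Readout: CellTiter-Glo luminescence, 10 min after addition. Cells: KB-V1 MDR subline, 72 h at 37 degrees C with compound. Analysis: corrected, normalized data fitted to concentration-effect curves.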
HT1080-NT tox: qHTS for induction of synthetic lethality in tumor cells producing 2HG: qHTS for the HT-1080-NT fibrosarcoma cell line. HT-1080-NT fibrosarcoma viability, CellTiter-Glo ATP luminescence, 48 h. Potency, µM (series often up to 46.1 µM), usual class: cytotoxic. 360,000 compounds, 1.6% hits. AID 686970, 2013;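 also: NT is the 2HG producing partner of a matched IDH1 knockdown line; nearly all actives have a fitted effect of over 55% in size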
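Read-out is CellTiter-Glo luminescence after 10 minutes at room temperature, following 48 hours' compound treatment of HT-1080-NT cells (750 cells/well, RPMI, 5% FBS, 37 degrees C).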
DT40 TDP1 no CPT: qHTS for Inhibitors of human tyrosyl-DNA phosphodiesterase 1 (TDP1): qHTS in cells in absence of CPT. DT40 Tdp1-/- hTDP1 cells, no CPT, ATP luminescence, 48 h. Potency, µM (series often up to 46.2 µM), actives largely listed as inhibitors. 420,000 compounds, 15% hits. AID 686978, 2013; also: nearly all actives have a fitted effect of over 55% in size
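Chicken DT40 Tdp1-/- cells stably complemented with human TDP1 were seeded at 400 cells/well with DMSO in place of 20 nM camptothecin. After compound pinning, cells grew at least 48 hr at 37 °C; viability read by CellTiter-Glo luminescence.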
Large screens that a line does not name were inactive; ! = not active in a repeat. Shown are actives, neighbours in structure and some others; about 19% of the full set was active somewhere. Calls follow the shape of the dose curve; as a rule, active = well fitted curve in the direction sought with a large enough effect; inconclusive = small, poorly fitted or top-dose-only effect, or another doubt; inactive = no such curve, though single readings can be large; an effect the other way counts as inactive or inconclusive.

CCOC(=O)COc1cccc2c(=O)n(CC(N)=O)ccc12	none
O=C(CN1C(=O)C2C3C=CC(C4CC34)C2C1=O)Oc1ccccc1 (stereo not drawn)	KB-V1 cytotox inconclusive
Cc1noc(C)c1CSCC(=O)Nc1nc(-c2ccc(F)c(F)c2)cs1	TDP1 cell CPT 23µM, KB-V1 cytotox inconclusive, HT1080-NT tox inconclusive, DT40 TDP1 no CPT 8.2µM
COc1ccc(S(=O)(=O)Nc2cccc3c2O[C@H](CN(C)C(=O)NC(C)C)[C@@H](C)CN([C@H](C)CO)C3=O)cc1	none
O=C(C1CCCN(S(=O)(=O)c2cccc3nsnc23)C1)N1CCN(c2ccccc2F)CC1 (stereo not drawn)	TDP1 cell CPT 18µM, DT40 TDP1 no CPT 15µM (no result: HT1080 IDH1KD tx, HT1080-NT tox)
CN(C(=O)COC(=O)/C=C/c1ccc(C(F)(F)F)cc1)c1c(N)n(Cc2ccccc2)c(=O)[nH]c1=O	TDP1 cell CPT 6.51µM, DT40 TDP1 no CPT 6.51µM
CCOC(=O)C(=Cc1ccc(OCc2ccc([N+](=O)[O-])cc2)c(OC)c1)C(=O)OCC	TDP1 cell CPT 13µM, KB-3-1 cytotox inconclusive, HT1080 IDH1KD tx inconclusive, KB-V1 cytotox 20.6µM, HT1080-NT tox 20.6µM, DT40 TDP1 no CPT 14.6µM
CC1CCC(CN2C(Nc3ccccc3)=NC[C@@H]2C)CC1 (stereo partly drawn)	TDP1 cell CPT 18µM, DT40 TDP1 no CPT inconclusive
COc1ccccc1-c1cnc2c(c1)C(=O)N([C@@H](C)CO)C[C@@H](C)[C@@H](CN(C)C(C)=O)O2	none
O=C(Nc1ccc([N+](=O)[O-])cc1Cl)c1ccccc1O	TDP1 cell CPT 3.2µM, KB-3-1 cytotox 2.9µM!, KB-V1 cytotox 16µM, DT40 TDP1 no CPT 3.2µM (no result: HT1080 IDH1KD tx, HT1080-NT tox)
C/C(=N\NC(=S)Nc1ccc(F)cc1)C1CC1	TDP1 cell CPT inconclusive, HT1080 IDH1KD tx 11µM, HT1080-NT tox 8.9µM, DT40 TDP1 no CPT inconclusive
CCN(CC)S(=O)(=O)c1cccc(-c2nnc(SC(C)C(=O)NCCC3=CCCCC3)o2)c1 (stereo not drawn)	TDP1 cell CPT inconclusive, KB-3-1 cytotox inconclusive, KB-V1 cytotox 10µM, DT40 TDP1 no CPT 26µM
Cc1nc(C(F)(F)F)ccc1C(=O)N1CCC(C)(C(=O)O)C1 (stereo not drawn)	HT1080-NT tox inconclusive
COCCn1c(SCC(=O)Nc2ccc(OC)c(S(N)(=O)=O)c2)nc2ccccc21	TDP1 cell CPT 16.4µM, KB-3-1 cytotox inconclusive, DT40 TDP1 no CPT inconclusive
O=[N+]([O-])c1nn(-c2cccc(Cl)c2)n(O)c1=NCc1cccnc1	TDP1 cell CPT 8.2µM, DT40 TDP1 no CPT 13µM
CCCCCOC(=O)CSc1nc2sc3c(c2c(=O)n1Cc1ccccc1)CC(C)(CC)OC3 (stereo not drawn)	TDP1 cell CPT inconclusive, DT40 TDP1 no CPT inconclusive (no result: HT1080 IDH1KD tx, HT1080-NT tox)
O=C(Nn1c(-c2ccc(Br)cc2)nc2ccccc2c1=O)c1cccnc1	TDP1 cell CPT inconclusive, DT40 TDP1 no CPT 23µM
CC(Sc1ccccc1)C(=O)NN=C1CCCCCC1 (stereo not drawn)	none
O=C(Cc1ccccc1)Nc1scc(-c2ccccc2)c1C(=O)N1CCOCC1	TDP1 cell CPT inconclusive, KB-V1 cytotox inconclusive, DT40 TDP1 no CPT inconclusive
N[C@H](C(=O)O)c1cc(O)cc(O)c1	TDP1 cell CPT inconclusive (no result: KB-3-1 cytotox, HT1080 IDH1KD tx, KB-V1 cytotox, HT1080-NT tox)
Cc1ccc(Nc2ccc(N3CCN(C(=O)c4ccc([N+](=O)[O-])cc4)CC3)nn2)cc1	TDP1 cell CPT inconclusive, DT40 TDP1 no CPT 23.1µM (no result: KB-3-1 cytotox, HT1080 IDH1KD tx, KB-V1 cytotox, HT1080-NT tox)
COCCOc1cc(NC(=O)c2sccc2Oc2ccc([N+](=O)[O-])cc2F)c(Cl)cc1Cl	TDP1 cell CPT inconclusive, KB-3-1 cytotox inconclusive, KB-V1 cytotox inconclusive, DT40 TDP1 no CPT 18.4µM
O=S(=O)(Nc1ccc(OC(F)F)cc1)c1ccc(-c2ccon2)s1	DT40 TDP1 no CPT inconclusive
O=C(C1CCC(CNS(=O)(=O)c2cccc3cccnc23)CC1)N1CCc2ccccc21 (stereo not drawn)	TDP1 cell CPT inconclusive, DT40 TDP1 no CPT 18.4µM
CCN(C[C@H]1N[C@@](CC)(C(=O)OC)[C@H]2C(=O)N(C)C(=O)[C@@H]12)S(=O)(=O)c1ccc(C(F)(F)F)cc1	DT40 TDP1 no CPT inconclusive
COc1ccc(-c2cn(/N=C/c3ccc(Cl)cc3Cl)c(N)n2)cc1	TDP1 cell CPT 23µM, KB-V1 cytotox inconclusive, HT1080-NT tox inconclusive, DT40 TDP1 no CPT inconclusive
COc1ccc(Cc2c(-c3ccc(OC)c(OC)c3)nc3cc(C)c(Br)c(C)n23)c(C)c1	TDP1 cell CPT inconclusive, KB-3-1 cytotox inconclusive, HT1080 IDH1KD tx inconclusive, DT40 TDP1 no CPT inconclusive
Cc1c(C(=O)NCc2ccccc2)sc2nc[nH]c(=O)c12	none (no result: HT1080 IDH1KD tx, HT1080-NT tox)
CC(C)Cn1cc(NC(=O)NCc2ccccc2Cl)c2ccccc2c1=O	TDP1 cell CPT inconclusive, DT40 TDP1 no CPT 18µM (no result: HT1080 IDH1KD tx, HT1080-NT tox)
COC(=O)CC1=C(C(=O)OC)C(c2cccs2)C(C#N)=C(N)O1 (stereo not drawn)	none
COc1ccc(NC(=O)CN2C(=O)NC3(CCCCCCC3)C2=O)cc1	none
CN(C)c1ccnc2sc(C(=O)c3ccc(Br)cc3)c(N)c12	none
CC(=O)Oc1cccc2c1C(=O)C1CC=CC(OC(C)=O)C1C2=O (stereo not drawn)	TDP1 cell CPT inconclusive, DT40 TDP1 no CPT 23µM
CCOc1ccc(C(C)=O)cc1COC(=O)c1ccccc1C(=O)N(C)Cc1ccccc1	TDP1 cell CPT 18µM, KB-V1 cytotox inconclusive, DT40 TDP1 no CPT 7.3µM

Source: PubChem BioAssay
